# Laboratory results reported in PubChem BioAssay (Tox21).
# “And” between values parts separate entries of the source, which are not always exact repeats. Identical values can stand only once. Records with an inconclusive call do not appear. A call without a number means that no potency is given here. More than one record can exist for a structure, and the calls need not agree. The source made the active and inactive calls. Unless noted, the call rests on the fitted dose curve; in most records, active means well fitted curve in the direction sought with a large enough effect in the repeat runs; inconclusive means weak or mixed curves; inactive means no such curve, though single readings can be large; an effect the other way counts as inactive or inconclusive.
# Assays:
# [1] = qHTS assay to identify small molecule agonists of the estrogen receptor alpha (ER-alpha) signaling pathway in the presence of an antagonist - cell viability counter screen (AID 1259386);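 further: cells exposed to compounds for 22 h at 37 °C before the viability read; nearly all actives have a fitted effect of over 30% in size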; further: potency means the concentration at half of the fitted maximal effect
# Method in brief: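 Fluorescent CellTiter-Fluor viability signal from VM7Luc4E2 cells, with the reagent added during the final hour of a 22hr compound exposure at 37C in the presence of 10.0nM ICI-182,780.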
# [2] = target: Progesterone receptor (Homo sapiens) (UniProt P06401); experiment: qHTS assay to identify small molecule agonists of the progesterone receptor (PR) signaling pathway (AID 1346784; calls by dose curve; further: nearly all actives have a fitted effect of over 30% in size)
# Method in brief: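 Beta-lactamase reporter read-out: after 16 hr compound treatment at 37C and a further 2 hr at room temperature with LiveBLAzer B/G FRET substrate, fluorescence was measured in PR-UAS-bla HEK 293T cells grown in 2% charcoal-stripped serum.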
# [3] = target: Progesterone receptor (Homo sapiens) (UniProt P06401); experiment: qHTS assay to identify small molecule antagonists of the progesterone receptor (PR) signaling pathway (AID 1346795; active means well fitted inhibition curve with a large enough effect in the signal ratio in the repeat runs, not every such curve was filed as active; the % refers to the signal ratio)
# Method in brief: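 Read-out is fluorescence from the LiveBLAzer B/G FRET substrate, cleaved by a UAS-controlled beta-lactamase in PR-UAS-bla HEK293T cells after 16 hr exposure to compound plus 1 nM promegestone (final), followed by 2 hr at room temperature.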
# [4] = qHTS assay to identify small molecule agonists of the progesterone receptor (PR) signaling pathway - cell viability counter screen (AID 1346799; calls by dose curve; further: nearly all actives have a fitted effect of over 45% in size)
# Method in brief: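 Luminescence from CellTiter-Glo, added after the beta-lactamase FRET read in the same wells, gave cytotoxicity in PR-UAS-bla HEK293T cells treated with compounds for 16 hr at 37C.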
# [5] = qHTS assay to identify small molecule antagonists of the TGF-beta/Smad signaling pathway - cell viability counter screen (AID 1346824); further: nearly all actives have a fitted effect of over 50% in size
# Method in brief: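 SBE-bla HEK 293T cells were plated overnight at 37 C, then given compounds in DMSO plus TGF-beta1 (added as 0.25 ng/mL solution) for 5 hr. After the bla read, CellTiter-Glo was added to the same wells and luminescence read after 30 min at room temperature.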
# [6] = qHTS assay to identify small molecule agonists of the TGF-beta/Smad signaling pathway (AID 1346859; active means well fitted activation curve with a large enough effect in the signal ratio in the repeat runs, not every such curve was filed as active; the % refers to the signal ratio; further: series mostly up to about 77 µM)
# Method in brief: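 SBE-bla HEK 293T, 4,000 cells/well, plated o/n; cpd in DMSO, 5 hr, 37 C/5% CO2; B/G FRET substrate 2 hr RT; ex 405, em 460/530 nm.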
# [7] = target: Thyrotropin-releasing hormone receptor (Homo sapiens) (UniProt P34981); experiment: qHTS assay to identify small molecule antagonists of the thyrotropin-releasing hormone receptor (TRHR) signaling pathway (AID 1346877; active means well fitted inhibition curve with a large enough effect in the repeat runs, not every such curve was filed as active; further: series mostly up to about 51 µM)
# Method in brief: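 In this cell-based calcium flux format, HEK293 cells expressing TRHR received test compound for 5 min before the agonist TRH (1 nM final). Dye loading lasted 2 h at 37 °C.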
# [8] = target: Thyrotropin-releasing hormone receptor (Homo sapiens) (UniProt P34981); experiment: qHTS assay to identify small molecule agonists of the thyrotropin-releasing hormone receptor (TRHR) signaling pathway (AID 1346891; calls by dose curve; further: series mostly up to about 58 µM)
# Method in brief: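 Intracellular calcium rise, read as fluorescence every second for 3 min, served as the agonist signal in dye-loaded HEK293 cells expressing TRHR; each compound ran at 15 concentrations in triplicate.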
# [9] = Human pregnane X receptor (PXR) small molecule agonists, qHTS cell viability counter screen (AID 1346977); further: nearly all actives have a fitted effect of over 50% in size; further: potency means the concentration at half of the fitted maximal effect
# Method in brief: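 PXR-Luc HepG2, 2,000 cells/well, 5% charcoal-stripped FBS; 5hr settle; cpd 24hr, 37C/5% CO2; CellTiter-Fluor at 23hr, read 1hr later (fluorescence).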
# [10] = Caspase-3/7 induction in HepG2 cells by small molecules, qHTS assay (AID 1346978); further: nearly all actives have a fitted effect of over 15% in size
# Method in brief: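 Wild-type HepG2 cells (2,000/well) were settled 5 h at 37 C, 5% CO2, then exposed to compounds in DMSO for 17 h. Caspase-3/7 activity was read by luminescence 30 min after adding Caspase-Glo 3/7 reagent at room temperature.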
# [11] = Caspase-3/7 induction in CHO-K1 cells by small molecules, qHTS cell viability counter screen (AID 1346979); further: nearly all actives have a fitted effect of over 35% in size; further: potency means the concentration at half of the fitted maximal effect
# Method in brief: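 Cells (CHO-K1, wild type) are plated at 1,500 per well and incubated 5hr. Test compounds in DMSO are then pinned in, followed by 16hr at 37C and 5% CO2. Viability is read by CellTiter-Fluor fluorescence after 1hr.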
# [12] = Caspase-3/7 induction in CHO-K1 cells by small molecules, qHTS assay (AID 1346980); further: nearly all actives have a fitted effect of over 15% in size
# Method in brief: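 Wild-type cells were seeded at 1,500 per well and settled 5 hr at 37 C, 5% CO2, then exposed to DMSO-dissolved compounds for 17 hr. Caspase-Glo 3/7 reagent was added, and luminescence was read after 30min at room temperature.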
# [13] = Caspase-3/7 induction in HepG2 cells by small molecules, qHTS cell viability counter screen (AID 1346981); further: nearly all actives have a fitted effect of over 30% in size; further: potency means the concentration at half of the fitted maximal effect
# Method in brief: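 Counter screen for cytotoxicity: HepG2 exposed 16 hr to compounds, then CellTiter-Fluor viability signal (fluorescence, 1 hr reagent incubation).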
# [14] = target: Nuclear receptor subfamily 1 group I member 2 (Rattus norvegicus) (UniProt Q9R1A7); experiment: Rat pregnane X receptor (rPXR) activation by small molecules, qHTS assay (AID 1346983); conditions: rPXR luciferase reporter cells, One-Glo luminescence, 24 h; stronger effect = higher value; further: nearly all actives have a fitted effect of over 20% in size
# Method in brief: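 Cell-based rPXR luciferase reporter assay, 2,000 cells per well, rested 5hr at 37 C before compound addition in DMSO, then 24 hr at 37 C. One-Glo reagent was added and luminescence read after 30 min at room temperature.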
# [15] = target: Nuclear receptor subfamily 1 group I member 2 (Homo sapiens) (UniProt O75469); experiment: CYP3A4 induction through human pregnane X receptor (PXR) by small molecules, qHTS assay (AID 1346984); further: nearly all actives have a fitted effect of over 40% in size
# Method in brief: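 DPX-2 reporter cells; 24h cpd, 37C; Luciferin-IPA 3uM final x3h; One-Glo 30 min RT; lumi read.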
# [16] = target: Cytochrome P450 2C19 (Homo sapiens) (UniProt P33261); experiment: Cytochrome P450 Family 2 Subfamily C Member 19 (CYP2C19) small molecule antagonists: luciferase reporter qHTS assay (AID 1671197); further: nearly all actives have a fitted effect of over 65% in size; further: potency means the concentration at half of the fitted maximal effect
# Method in brief: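 Enzyme-substrate mix with proluciferin substrate (P450-Glo CYP2C19 system) preincubated with compounds 10 min at room temperature; NADPH regeneration solution added, 37C for 1 h; detection reagent stops reaction, luminescence read after 20 min. Ketoconazole positive control.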
# [17] = qHTS assay to identify small molecule antagonists of the progesterone receptor (PR) signaling pathway - cell viability counter screen (AID 1346798);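 further: HEK293T PR-UAS-bla cells stimulated with the agonist R5020; series mostly up to about 92 µM; nearly all actives have a fitted effect of over 50% in size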
# Method in brief: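 HEK293T PR-UAS-bla, 2% charcoal-stripped FBS; 4 hr pre-plate; cpd + R5020, 16 h 37C; LiveBLAzer read first; then CellTiter-Glo 30 min RT, luminescence.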
# [18] = qHTS assay to identify small molecule agonists of the TGF-beta/Smad signaling pathway - cell viability counter screen (AID 1346829); further: top concentration of the series differs between compounds; nearly all actives have a fitted effect of over 45% in size
# Method in brief: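 CellTiter-Glo luminescence readout; SBE-bla HEK 293T cells, overnight plating, compound 5 hr at 37 C/5% CO2, then bla substrate 2 hr RT, then CellTiter-Glo 30 min RT.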
# [19] = target: Cytochrome P450 2D6 (Homo sapiens) (UniProt P10635); experiment: Cytochrome P450 Family 2 Subfamily D Member 6 (CYP2D6) small molecule antagonists: luciferase reporter qHTS assay (AID 1671196); further: nearly all actives have a fitted effect of over 50% in size; further: potency means the concentration at half of the fitted maximal effect
# Method in brief: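 Inhibition of CYP2D6 was gauged by loss of luminescence, since light produced tracks the luciferin generated from a proluciferin substrate. A 10 min room-temperature preincubation preceded 1 h NADPH-supported turnover.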
# [20] = target: Nuclear receptor subfamily 1 group I member 2 (Homo sapiens) (UniProt O75469); experiment: Human pregnane X receptor (PXR) small molecule agonists, qHTS assay (AID 1346982); further: nearly all actives have a fitted effect of over 35% in size
# Method in brief: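 Luminescence (ONE-Glo, 30 min RT) after 24 hr compound exposure of PXR-Luc HepG2 cells; cells rested 5 hr post-plating in 5% charcoal-stripped FBS medium.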
# Thyrotropin-releasing hormone receptor (Homo sapiens), sequence (P34981 whole entry, looked up): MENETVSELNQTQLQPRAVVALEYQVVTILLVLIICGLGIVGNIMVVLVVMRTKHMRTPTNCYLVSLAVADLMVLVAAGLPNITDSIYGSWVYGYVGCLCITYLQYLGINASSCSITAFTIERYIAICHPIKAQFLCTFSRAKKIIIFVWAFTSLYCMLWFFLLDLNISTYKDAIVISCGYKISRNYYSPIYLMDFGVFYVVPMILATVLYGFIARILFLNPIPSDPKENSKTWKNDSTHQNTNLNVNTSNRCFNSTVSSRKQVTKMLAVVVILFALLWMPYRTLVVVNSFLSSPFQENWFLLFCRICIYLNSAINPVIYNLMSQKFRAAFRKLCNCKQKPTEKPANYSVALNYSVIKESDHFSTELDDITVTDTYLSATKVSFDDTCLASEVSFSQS
# Cytochrome P450 2C19 (Homo sapiens), sequence (P33261 whole entry, looked up): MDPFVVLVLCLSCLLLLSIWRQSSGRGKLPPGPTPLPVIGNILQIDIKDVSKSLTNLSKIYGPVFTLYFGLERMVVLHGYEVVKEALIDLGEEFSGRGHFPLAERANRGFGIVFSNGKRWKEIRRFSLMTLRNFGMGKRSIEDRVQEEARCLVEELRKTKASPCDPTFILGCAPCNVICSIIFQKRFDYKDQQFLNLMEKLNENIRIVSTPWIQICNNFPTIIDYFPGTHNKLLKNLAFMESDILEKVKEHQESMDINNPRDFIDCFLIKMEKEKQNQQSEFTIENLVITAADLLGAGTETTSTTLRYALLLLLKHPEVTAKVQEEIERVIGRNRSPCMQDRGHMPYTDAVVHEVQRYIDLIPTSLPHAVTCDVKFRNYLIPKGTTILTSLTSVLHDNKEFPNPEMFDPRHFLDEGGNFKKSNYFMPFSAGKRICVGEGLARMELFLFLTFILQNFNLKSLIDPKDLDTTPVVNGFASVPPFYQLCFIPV
# Progesterone receptor (Homo sapiens), sequence (P06401 whole entry, looked up): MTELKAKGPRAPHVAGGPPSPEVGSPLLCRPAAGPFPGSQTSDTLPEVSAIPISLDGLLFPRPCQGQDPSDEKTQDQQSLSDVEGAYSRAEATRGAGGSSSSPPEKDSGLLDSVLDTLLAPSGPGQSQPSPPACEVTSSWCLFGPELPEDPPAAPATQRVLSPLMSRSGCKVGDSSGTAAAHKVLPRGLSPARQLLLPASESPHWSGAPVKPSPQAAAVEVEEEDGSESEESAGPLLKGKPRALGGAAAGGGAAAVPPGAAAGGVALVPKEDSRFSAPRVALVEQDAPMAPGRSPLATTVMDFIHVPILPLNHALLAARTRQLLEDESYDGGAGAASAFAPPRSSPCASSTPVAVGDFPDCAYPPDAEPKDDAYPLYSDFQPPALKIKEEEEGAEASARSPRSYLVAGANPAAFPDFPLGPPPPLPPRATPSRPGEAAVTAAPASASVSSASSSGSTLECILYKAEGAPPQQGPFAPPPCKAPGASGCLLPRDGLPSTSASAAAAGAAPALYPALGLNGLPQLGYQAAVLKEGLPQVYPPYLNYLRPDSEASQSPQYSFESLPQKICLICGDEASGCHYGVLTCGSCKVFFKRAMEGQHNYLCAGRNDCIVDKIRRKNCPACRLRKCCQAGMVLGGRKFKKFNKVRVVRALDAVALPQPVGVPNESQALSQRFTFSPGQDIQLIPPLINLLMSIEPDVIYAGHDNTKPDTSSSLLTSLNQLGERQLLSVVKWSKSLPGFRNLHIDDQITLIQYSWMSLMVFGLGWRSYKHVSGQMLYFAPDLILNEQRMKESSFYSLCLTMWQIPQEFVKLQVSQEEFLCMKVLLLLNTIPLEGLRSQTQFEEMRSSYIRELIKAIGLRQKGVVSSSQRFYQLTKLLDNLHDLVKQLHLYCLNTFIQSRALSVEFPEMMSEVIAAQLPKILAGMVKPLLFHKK
# Cytochrome P450 2D6 (Homo sapiens), sequence (P10635 whole entry, looked up): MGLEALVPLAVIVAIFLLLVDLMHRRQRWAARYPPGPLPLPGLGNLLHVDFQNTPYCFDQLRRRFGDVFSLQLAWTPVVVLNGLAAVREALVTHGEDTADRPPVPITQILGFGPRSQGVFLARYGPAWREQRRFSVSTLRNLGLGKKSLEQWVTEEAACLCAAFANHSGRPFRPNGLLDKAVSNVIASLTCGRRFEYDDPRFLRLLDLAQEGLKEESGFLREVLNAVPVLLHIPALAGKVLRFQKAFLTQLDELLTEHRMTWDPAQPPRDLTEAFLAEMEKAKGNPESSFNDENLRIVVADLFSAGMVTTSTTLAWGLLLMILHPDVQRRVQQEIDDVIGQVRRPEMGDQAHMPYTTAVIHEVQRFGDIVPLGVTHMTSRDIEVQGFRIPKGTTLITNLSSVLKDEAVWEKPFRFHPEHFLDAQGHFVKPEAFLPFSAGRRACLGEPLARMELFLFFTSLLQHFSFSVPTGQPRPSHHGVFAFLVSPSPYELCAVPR
# Nuclear receptor subfamily 1 group I member 2 (Homo sapiens), sequence (O75469 whole entry, looked up): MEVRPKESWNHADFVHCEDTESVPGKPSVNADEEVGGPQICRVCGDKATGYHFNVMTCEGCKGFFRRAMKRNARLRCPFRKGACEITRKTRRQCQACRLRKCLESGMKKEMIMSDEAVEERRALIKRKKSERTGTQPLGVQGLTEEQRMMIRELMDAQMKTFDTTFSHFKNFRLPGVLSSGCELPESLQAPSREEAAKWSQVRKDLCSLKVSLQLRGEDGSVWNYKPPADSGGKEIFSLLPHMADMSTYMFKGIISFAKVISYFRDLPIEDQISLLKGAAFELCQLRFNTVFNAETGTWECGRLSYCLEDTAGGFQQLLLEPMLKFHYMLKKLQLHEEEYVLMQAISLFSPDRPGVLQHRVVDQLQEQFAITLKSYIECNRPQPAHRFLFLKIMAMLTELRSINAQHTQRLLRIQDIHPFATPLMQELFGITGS
# Nuclear receptor subfamily 1 group I member 2 (Rattus norvegicus), sequence (Q9R1A7 whole entry, looked up): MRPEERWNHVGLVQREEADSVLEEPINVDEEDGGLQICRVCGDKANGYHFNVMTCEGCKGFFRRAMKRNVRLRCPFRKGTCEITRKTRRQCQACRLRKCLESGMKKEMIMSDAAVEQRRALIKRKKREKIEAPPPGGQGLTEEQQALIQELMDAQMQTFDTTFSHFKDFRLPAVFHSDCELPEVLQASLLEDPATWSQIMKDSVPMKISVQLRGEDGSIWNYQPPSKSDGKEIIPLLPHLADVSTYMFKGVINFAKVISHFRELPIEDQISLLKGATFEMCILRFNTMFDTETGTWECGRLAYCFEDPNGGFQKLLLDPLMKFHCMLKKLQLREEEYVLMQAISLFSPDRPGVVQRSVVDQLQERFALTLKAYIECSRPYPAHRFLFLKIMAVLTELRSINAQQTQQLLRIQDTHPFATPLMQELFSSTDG
SMILES,Potency [1],Potency [2],outcome [3],Potency [4],outcome [5],outcome [6],outcome [7],outcome [8],Potency [9],Potency [10],Potency [11],outcome [12],Potency [13],max activation [14],outcome [15],Potency [16],Potency [17],Potency [18],Potency [19],Potency [20]
Cc1ccccc1C(OCCN(C)C)c1ccccc1 (stereo not drawn),inactive,inactive,inactive,inactive,inactive,inactive,inactive,inactive,inactive,inactive,inactive,inactive,inactive,-0.826% (inactive),inactive,inactive,,,,
Cc1noc(NS(=O)(=O)c2ccc(N)cc2)c1C,inactive,inactive,inactive,inactive,,inactive,inactive,inactive,inactive,inactive,inactive,inactive,inactive,,,inactive,inactive,inactive,inactive,
Nc1ccc(O)c(C(=O)O)c1,48.1 µM (active) and 54.5 µM (active),inactive,inactive,inactive,inactive,inactive,inactive,inactive,inactive,inactive,,inactive,inactive,,,79 µM (active) and 31.7 µM (active) and inactive,inactive,,,
O=C(O)c1[nH]n(-c2ccc(S(=O)(=O)O)cc2)c(=O)c1N=Nc1ccc(S(=O)(=O)O)cc1,29.8 µM (active) and 61.3 µM (active) and 25.5 µM (active),,,inactive,inactive,inactive,inactive,inactive,39.8 µM (active) and 45.4 µM (active),inactive,29.8 µM (active) and 48.7 µM (active) and 45.4 µM (active),inactive,29.8 µM (active) and 27.4 µM (active) and 50.9 µM (active),,,inactive and 79.9 µM (active) and 29.6 µM (active),inactive,inactive,inactive,inactive
CCOc1ccc(NC(=O)CC(C)O)cc1 (stereo not drawn),inactive,inactive,inactive,inactive,inactive,inactive,inactive,inactive,,inactive,inactive,inactive,inactive,0.554% (inactive),inactive,inactive,inactive,,32.1 µM (active) and inactive,inactive
O=NO,inactive,,,inactive,inactive,inactive,,,inactive,inactive,inactive,inactive,inactive,,,,inactive,inactive,,
CC1(C)[C@@H]2CC[C@@]1(C)C(=O)C2,inactive,inactive,inactive,inactive,inactive,inactive,inactive,inactive,,inactive,inactive,inactive,inactive,-1.13% (inactive),inactive,inactive,inactive,,inactive,
